# Hits are enriched below; roughly 27% of the tested compounds scored in any of these assays.
# CYP2C19 act = increases human CYP2C19 enzyme activity. 96,000 tested, under 10 active. recombinant CYP2C19, luciferin-H EGE luminescence; stronger effect = higher value; 0 = fully inhibited enzyme, 1 = untreated enzyme. activation factor at 5 µM. P33261;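 active = activation factor of at least 2 at 5 µM in the primary screen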;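 also: 0 = wells with 2.5 mM tranylcypromine and 1 = vehicle-only wells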
# CYP2C9 inhib = inhibitors of human CYP2C9; CYP2C9 Supersomes, luciferin-H conversion, luminescence; P11712; inhibition, % at 5 µM; hit rate 20% among 96,000;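 active = blocking of liver enzyme CYP2C9 beyond about 50% at 5 µM, limit read from the data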
# CYP2C9 act = activators of human CYP2C9; recombinant CYP2C9, luciferin-H conversion, luminescence; stronger effect = higher value; factor 1 = untreated enzyme, 0 = blocked; activation factor at 5 µM; hit rate 1.4% among 96,000; AID 1024;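 active = activation factor of 2 or more for CYP2C9 at a 5 µM dose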;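 also: 0 = sulfaphenazole-blocked wells and 1 = vehicle-only wells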
# CYP2C19 inh = human CYP2C19 inhibition; AID 778; P33261; inhibition, % at 5 µM; CYP2C19 Supersomes, luciferin-H EGE luminescence, 30 min; hit rate 21% among 96,000;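 active = CYP2C19 inhibition above a set limit at 5 µM in the primary screen, cut at about 50% in these data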;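 also: plate controls were negative control wells for no effect and 2.5 mM tranylcypromine positive control for full effect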
# Cav32 inh = human Cav3.2 channel inhibition, primary screen; Cav3.2-expressing cells, Fluo-4 calcium fluorescence FDSS; stronger effect = lower value; B-score at 10 µM; hit rate 4% among 100,000;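 active = single-dose well whose peak fluorescence ratio is a statistical outlier from its plate by either plate-standardised score or position-corrected B-score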
# Target sequence (O95180 whole entry, looked up): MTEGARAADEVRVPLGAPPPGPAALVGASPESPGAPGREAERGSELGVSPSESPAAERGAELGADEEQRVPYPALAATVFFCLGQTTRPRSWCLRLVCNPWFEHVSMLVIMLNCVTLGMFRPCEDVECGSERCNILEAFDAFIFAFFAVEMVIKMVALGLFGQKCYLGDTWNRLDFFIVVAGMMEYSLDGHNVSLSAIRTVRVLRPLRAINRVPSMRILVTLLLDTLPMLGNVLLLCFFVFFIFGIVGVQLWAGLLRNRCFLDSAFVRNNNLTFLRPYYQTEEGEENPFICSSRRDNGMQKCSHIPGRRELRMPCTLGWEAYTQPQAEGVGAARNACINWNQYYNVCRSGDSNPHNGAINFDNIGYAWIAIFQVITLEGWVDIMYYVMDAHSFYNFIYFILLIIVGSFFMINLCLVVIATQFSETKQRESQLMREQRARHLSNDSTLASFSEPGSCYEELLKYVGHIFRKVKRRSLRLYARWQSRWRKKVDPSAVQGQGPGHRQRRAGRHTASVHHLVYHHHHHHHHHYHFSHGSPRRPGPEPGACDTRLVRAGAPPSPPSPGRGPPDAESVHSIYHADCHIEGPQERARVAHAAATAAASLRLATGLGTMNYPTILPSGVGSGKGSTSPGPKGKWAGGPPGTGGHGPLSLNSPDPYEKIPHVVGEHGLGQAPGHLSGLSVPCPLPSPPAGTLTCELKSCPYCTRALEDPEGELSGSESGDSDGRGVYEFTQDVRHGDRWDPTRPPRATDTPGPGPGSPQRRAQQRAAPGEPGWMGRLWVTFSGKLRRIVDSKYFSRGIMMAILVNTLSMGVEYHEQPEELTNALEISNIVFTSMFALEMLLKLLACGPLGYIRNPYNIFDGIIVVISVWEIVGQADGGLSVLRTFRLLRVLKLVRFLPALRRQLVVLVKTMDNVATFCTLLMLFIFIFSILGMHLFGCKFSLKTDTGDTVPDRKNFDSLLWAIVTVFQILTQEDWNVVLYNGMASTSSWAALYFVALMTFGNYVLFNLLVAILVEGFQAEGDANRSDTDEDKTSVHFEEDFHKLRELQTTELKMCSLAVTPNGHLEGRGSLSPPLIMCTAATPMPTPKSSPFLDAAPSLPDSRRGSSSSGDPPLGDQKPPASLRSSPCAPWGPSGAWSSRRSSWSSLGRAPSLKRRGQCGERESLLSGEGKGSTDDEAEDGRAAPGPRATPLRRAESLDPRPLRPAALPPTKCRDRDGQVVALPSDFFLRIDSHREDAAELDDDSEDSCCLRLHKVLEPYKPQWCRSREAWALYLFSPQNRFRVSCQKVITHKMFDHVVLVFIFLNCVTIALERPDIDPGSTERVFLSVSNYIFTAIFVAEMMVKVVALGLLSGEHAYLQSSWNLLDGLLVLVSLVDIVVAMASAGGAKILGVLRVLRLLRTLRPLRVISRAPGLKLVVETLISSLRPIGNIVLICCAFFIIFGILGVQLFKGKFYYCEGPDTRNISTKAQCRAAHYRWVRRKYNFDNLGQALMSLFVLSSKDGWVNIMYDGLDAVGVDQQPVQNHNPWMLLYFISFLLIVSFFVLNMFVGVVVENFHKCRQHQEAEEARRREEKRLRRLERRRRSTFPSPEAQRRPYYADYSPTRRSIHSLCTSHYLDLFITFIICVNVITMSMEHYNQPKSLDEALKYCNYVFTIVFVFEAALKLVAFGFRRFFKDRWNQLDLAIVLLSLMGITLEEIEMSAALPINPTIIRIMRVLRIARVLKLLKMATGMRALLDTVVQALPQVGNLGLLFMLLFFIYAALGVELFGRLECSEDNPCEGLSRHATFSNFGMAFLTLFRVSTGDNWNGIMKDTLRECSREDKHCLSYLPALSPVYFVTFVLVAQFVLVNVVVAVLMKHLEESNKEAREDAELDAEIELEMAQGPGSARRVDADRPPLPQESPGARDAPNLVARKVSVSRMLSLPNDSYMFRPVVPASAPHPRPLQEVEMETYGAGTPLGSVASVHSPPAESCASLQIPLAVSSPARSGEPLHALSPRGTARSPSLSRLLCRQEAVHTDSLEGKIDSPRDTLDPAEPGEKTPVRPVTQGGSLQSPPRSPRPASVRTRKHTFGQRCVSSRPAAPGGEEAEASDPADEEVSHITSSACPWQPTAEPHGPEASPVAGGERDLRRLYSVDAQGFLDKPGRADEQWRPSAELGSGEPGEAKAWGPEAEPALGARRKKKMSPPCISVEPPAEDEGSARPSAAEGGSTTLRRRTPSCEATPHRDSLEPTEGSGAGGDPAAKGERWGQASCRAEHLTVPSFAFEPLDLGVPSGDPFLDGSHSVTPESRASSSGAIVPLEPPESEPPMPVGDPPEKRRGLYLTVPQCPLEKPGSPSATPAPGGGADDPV
# Numbers without * were called inactive; x = no result given.
SMILES,CYP2C19 act,CYP2C9 inhib,CYP2C9 act,CYP2C19 inh,Cav32 inh
COc1ccc(Cc2nnc(NC(=O)CSc3ccccc3)s2)cc1,1,17.3,0.8,-0.9,-0.895
COC(=O)c1c(C(=O)OC)c2cc(C(=O)c3ccccc3)ccn2c1Cl,x,x,x,x,0.0611
O=S(=O)(NC1CCCCCC1)c1ccc(Br)s1,x,x,x,x,-4.89*
CC(=O)CSc1nc(N)c(C#N)c(-c2cccs2)c1C#N,1.1,60.3*,0.4,-13.1,1.11
C[C@@H](C(=O)NCc1ccccc1)N1C(=O)C2CC=CCC2C1=O (stereo partly drawn),1,-22.5,1.2,-2.8,-0.0715
O=C(CCCNS(=O)(=O)c1cccc2nsnc12)NCc1ccc(F)cc1,1,-19.6,1.2,4.8,0.232
COC(=O)c1ccc(CSc2nc3c(cnn3-c3ccc(C)c(C)c3)c(=O)[nH]2)o1,x,x,x,x,0.248
CCOc1ccc(OCC(=O)c2c(O)c3ccccc3oc2=O)cc1,1,90.9*,0.1,-1.3,-2.38
O=C(CC1OC(=O)c2ccccc21)c1ccco1 (stereo not drawn),1.1,-10.6,1.1,-9.5,0.0338
Cc1ccc(C(NC(N)=O)c2ccccc2)cc1 (stereo not drawn),0,62.7*,0.4,97.0*,0.0221
Cc1cccc(-n2ncc3c(NCCCn4ccnc4)ncnc32)c1,0.1,91.4*,0.1,90.5*,0.664
CCOc1cc(CNCc2ccncc2)cc(Br)c1OCc1ccc(F)cc1,0.2,91.0*,0.1,80.5*,-1.63
COc1ccc(-c2oc3ncnc(NCCN4CCOCC4)c3c2-c2ccc(OC)cc2)cc1,0.8,30.2,0.7,22.6,1.03
COC(=O)Nc1ccc(S(=O)(=O)N2CCN(c3ccc(F)cc3)CC2)cc1,1.1,-1.8,1,-5.6,0.229
O=C1NC(=Nc2ccccc2)S/C1=C\c1cccn1-c1ccccc1,0.8,-66.6,1.7,17.7,-0.0906
COc1ccc(-c2noc(C3CCCN(S(=O)(=O)c4ccc(C)c(Cl)c4)C3)n2)cc1OC (stereo not drawn),0.3,56.6*,0.4,67.6*,-2.34
CCC(C)NC(=O)CN(c1ccc(OC)cc1)S(=O)(=O)c1ccc(NC(C)=O)cc1 (stereo not drawn),0.6,56.7*,0.4,38.0,0.0162
CCn1c(-c2ccccc2)ccc(C#N)c1=O,0.6,44.2,0.6,39.4,-0.963
CSc1ccc(S(=O)(=O)Nc2ccc(S(=O)(=O)Nc3ccc(C)cc3)cc2)cc1,0.1,100.3*,0,94.8*,-4.36
COc1ccc(C)cc1S(=O)(=O)N(CC(=O)Nc1ccc2c(c1)OCCO2)Cc1ccccc1,0,98.4*,0,100.3*,-4.44
Cc1cc(NC(=O)c2cc3n(n2)C(C(F)(F)F)CC(c2ccco2)N3)no1 (stereo not drawn),0.9,51.1*,0.5,13.3,-0.132
COc1ccc(Br)cc1C(=O)Nc1nnn(C)n1,0.8,-75.1,1.8,23.9,0.9
Cc1cccc(NC(=O)c2nc[nH]c2C(=O)NCC(=O)OC(C)(C)C)c1,x,x,x,x,-0.116
COCCNC(=O)c1c[nH]n2c(=O)cc(C3CCN(C(=O)OC(C)(C)C)CC3)nc12,0.9,62.2*,0.4,8.7,1.06
O=S(=O)(c1ccc(Nc2ccc3c(c2)OCO3)nc1)N1CCOCC1,0.9,78.1*,0.2,7.7,0.39
SMILES,CYP2C19 act,CYP2C9 inhib,CYP2C9 act,CYP2C19 inh,Cav32 inh
Cc1c(/C=N/NC(=O)c2ccc3c(c2)OCO3)cnn1C,1.1,0.6,1,-7.2,0.0805
CCCCCCC(=O)N/N=C/Cc1ccccc1,0.6,-19.1,1.2,41.4,-1.39
CCOC(=O)C1=C(C)OC(N)=C(C#N)C1c1cc2ccccc2nc1N1CCCCC1 (stereo not drawn),x,x,x,x,-0.427
CCCCn1cnc2sc3c(c2c1=N)CCCC3,0.4,-0.9,1,59.8*,-1.42
CCCCCC(=O)Nc1ccc(Cc2ccncc2)cc1,x,x,x,x,-0.256
O=C(NCc1ccccc1F)C1CCCN(C(=O)NC2CCCCC2)C1 (stereo not drawn),1,-0.6,1,-2.7,0.693
Cc1ccc(C(=O)Oc2ccccc2N2C(=O)C3CCCCC3C2=O)cc1 (stereo not drawn),0.9,33.6,0.7,7.5,x
CCCCSC(=O)Nc1ccccc1,0.7,11.5,0.9,30.6,0.337
COc1ccc(-c2csc(/C(C#N)=C(\O)CSc3nccn3C)n2)cc1OC,0.8,68.7*,0.3,19.0,-0.814
C=CCn1c(C(C)NC(=O)COC)nc2ccccc21 (stereo not drawn),0.9,16.0,0.8,10.5,-0.191
CCCCn1nnnc1NCc1ccc(N2CCCC2)cc1,0.6,71.3*,0.3,37.7,-1.14
O=C(Nc1ccccc1N1CCCCC1)c1ccc(F)cc1,0.8,-1.0,1,16.1,-2.8
CC[n+]1c(P(=O)([O-])c2ccccc2)[nH]c2ccccc21,1.2,-14.3,1.1,-16.5,0.103
Cc1cc(C(=O)CSc2n[nH]c(N)n2)c(C)n1-c1cc(F)ccc1F,0.2,54.1*,0.5,76.5*,-1.15
Nc1c(-c2ccccc2)cnn1C1CCS(=O)(=O)C1 (stereo not drawn),1,-1.1,1,3.6,0.205
Cc1cc(C(=O)CN2C(=O)c3ccccc3S2(=O)=O)c(C)n1-c1ccccc1,0.2,66.3*,0.3,78.8*,-3.44
CCNC(=S)NNC(=O)c1cc(-c2cccc(C)c2)nc2ccccc12,1,51.8*,0.5,4.3,-2.47
CCCc1cc(=O)n2c(nc3ccccc32)[nH]1,1,37.0,0.6,-2.4,0.609
Cc1ccc(NC(=O)/C(=C\c2cccc(Br)c2)NC(=O)c2ccco2)cc1,1,29.8,0.7,-4.4,0.181
O=C(Nc1ccc2c3c(cccc13)CC2)c1ccco1,0.8,-98.6,2*,22.8,-1.47
Cc1ccc(CSc2nnc(-c3ccccc3N)c(=O)[nH]2)cc1,0.8,92.3*,0.1,15.1,0.167
COc1ccc(-n2c(Cc3cccn3C)nnc2SCC(=O)Nc2ccc(F)cc2)cc1,0.7,49.2,0.5,28.3,-8.58*
CCCn1c(=O)n(C)c(=O)c2c(SCC(=O)NCc3ccco3)nc(C3CC3)nc21,0.9,58.7*,0.4,12.0,1.77
Cc1cc(=O)oc2cc(OC(=O)CCN3C(=O)c4ccccc4C3=O)ccc12,0.9,11.4,0.9,10.9,0.359
Cc1ccccc1C(=O)NC(=S)Nc1sc2c(c1C#N)CCCC2,0.6,74.1*,0.3,44.6,-1.9
COc1cc(C=O)ccc1OCCOCCOc1cc(C)ccc1Cl,0.5,51.8*,0.5,49.9,-2.97
COc1ccccc1C(=O)NCC1CCN(c2ccc(S(=O)(=O)N3CCOCC3)cc2)CC1,0.4,35.5,0.6,58.4*,0.0985

# Bioassay records (PubChem BioAssay)
